# Assay results as given in publication PMC5540273 (PLoS ONE, 2017).
# Experiments:
# Details in all cases: concentration: 1 μM, replicates: in singlicate; n = 1
# PKN1 = system: PKN1
# PKN2 = system: PKN2
# PLK1 = system: PLK1
# PLK2 = system: PLK2
# PLK3 = system: PLK3
# PLK4 = system: PLK4
# PRKCD = system: PRKCD
# PRKCE = system: PRKCE
# PRKCH = system: PRKCH
# PRKCI = system: PRKCI
# PRKCQ = system: PRKCQ
# PRKD1 = system: PRKD1
# PRKD2 = system: PRKD2
# PRKD3 = system: PRKD3
# PRKG1 = system: PRKG1
# PRKG2 = system: PRKG2
# PRKR = system: T1, PRKR
# T1 construct: gene EIF2AK2
# PRKX = system: PRKX
# PRP4 = system: PRP4
# PYK2 = system: T2, PYK2
# T2 construct: gene PTK2B
# 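Note: KINOMEscan kinase panel screen.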
Structure (SMILES),%Inh (PKN1) [%],%Inh (PKN2) [%],%Inh (PLK1) [%],%Inh (PLK2) [%],%Inh (PLK3) [%],%Inh (PLK4) [%],%Inh (PRKCD) [%],%Inh (PRKCE) [%],%Inh (PRKCH) [%],%Inh (PRKCI) [%],%Inh (PRKCQ) [%],%Inh (PRKD1) [%],%Inh (PRKD2) [%],%Inh (PRKD3) [%],%Inh (PRKG1) [%],%Inh (PRKG2) [%],%Inh (PRKR) [%],%Inh (PRKX) [%],%Inh (PRP4) [%],%Inh (PYK2) [%]
Clc1cc(Cl)cc(Nc2ccnc(Nc3cc(Cl)cc(Cl)c3)n2)c1 [GSK175726],31,0,0,3,1,78,7,13,22,15,0,0,12,0,0,12,14,10,6,19
Cc1cccc(-c2nc(Nc3cccc(C(N)=O)c3)c3ccccc3n2)n1 [GW876019],0,0,0,0,4,0,7,0,0,24,0,64,66,87,0,0,6,0,11,6
COc1ccc(CNC(=O)NC2CCN(c3ccnc(Nc4cc(OC)c(OC)c(OC)c4)n3)C2)cc1 (centres unmarked) [GSK1379748],0,0,0,0,0,19,0,14,0,30,0,0,0,0,0,11,14,17,43,0
O=C(Nc1n[nH]c2cc(-c3cccc(F)c3F)ccc12)C1CC1 [SB-733894],39,6,0,26,13,22,7,0,0,21,19,0,0,0,0,0,3,0,4,0
COc1ccc(Nc2nccc(-c3cccc(NC(=O)c4cc5cc(F)ccc5[nH]4)c3)n2)cc1 [GSK1229782],0,0,24,0,0,4,42,43,20,32,12,10,11,24,10,0,10,46,66,21
Cn1ccc2ncnc(Oc3cccc(C(=O)Nc4ccccc4)c3)c21,0,0,0,0,0,2,2,0,0,0,0,0,9,0,3,0,0,0,5,0
CS(=O)(=O)c1ccc(-c2nc3n(c2-c2ccncc2)CCC3)cc1 [SKF-105942],8,0,0,22,0,11,0,18,1,2,0,3,0,0,0,5,0,2,11,0
Cn1ccc2ncnc(Oc3ccc(NC(=O)Nc4ccccc4)cc3)c21,2,0,0,0,0,11,7,4,0,11,13,0,2,0,7,31,0,0,0,0
Cc1cccc(-c2nc(C)cc(Nc3ccncc3)n2)n1 [GSK257997],0,0,5,0,0,1,15,0,5,12,0,78,80,85,0,6,0,1,13,0
CCCc1ccc(S(=O)(=O)NC2CCN(c3ccnc(Nc4ccc(F)cc4)n3)C2)cc1 (centres unmarked) [GSK1379715],7,0,0,0,0,0,0,17,11,0,27,1,0,0,0,0,0,1,20,0
Cc1cccc(-c2nc(-c3ccc(S(C)(=O)=O)cc3)sc2-c2ccnc(NCCc3ccccc3)c2)c1,6,13,0,5,0,7,8,0,14,6,26,1,0,0,20,20,0,0,9,4
Fc1cc(Cl)ccc1Nc1ccnc2cc(I)ccc12 [GW551191],17,0,0,0,0,1,0,10,2,16,18,1,0,0,5,0,0,0,13,1
COc1cc2nccc(Nc3ccc(NC(=O)c4ccc(C)cc4)c(O)c3)c2cc1OC.Cl [GW440132],0,0,0,0,0,13,24,0,17,12,16,0,0,0,0,0,0,18,2,12
Cc1ccc(C(=O)Nc2ccc(Nc3ccnc4cc(-c5ccccn5)ccc34)cc2O)cc1.Cl [GW440146],0,0,0,0,0,10,0,0,24,5,6,17,0,18,0,0,0,9,12,1
Cc1cccc(-c2nc(Nc3ccc4[nH]ncc4c3)c3ccccc3n2)n1 [GW857175],10,0,11,12,15,8,11,0,0,33,27,99.8,99.9,98.1,0,2,0,0,13,0
Cn1ccc2ncnc(Oc3ccc(Nc4nc5ccccc5[nH]4)cc3)c21,0,0,0,0,0,62,12,0,13,0,0,44,8,0,0,0,0,3,25,41
CCn1c(-c2cccnc2O)nc2cnccc21 [SB-736715],0,0,0,0,0,0,2,3,0,0,0,0,0,0,0,0,0,0,0,0
COc1cc2ncn(-c3cc(OCC4CCCO4)c(C(N)=O)s3)c2cc1OC (centres unmarked) [GSK204607],0,0,98.9,99.4,98.3,0,0,2,0,100,0,0,0,0,0,0,13,10,4,0
Cl.NC(=O)c1cccc(Nc2nccc(Nc3ccc(Oc4cccc(Cl)c4)c(Cl)c3)n2)c1 [GW659008],0,0,5,0,0,0,27,27,10,10,0,0,6,0,0,3,0,15,18,15
